The results in this text go back to PubChem BioAssay (NCI).

Molecules are shown by their SMILES. Compounds without any hit were thinned out: in the full panel of roughly 83,000, 20% have a hit.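 48-hour exposure, single concentration, 96-well plates; percent growth endpoint where 0 means no net growth. Active: below 10.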 Values without a mark were called inactive. The source made the active and inactive calls.

Assay in all cases: NCI-60 one-dose screen, 48 h (100 = growth as untreated, 0 = no growth, -100 = all killed)
Conditions in all cases: 10 µM unless noted

In assay [1] the test system is SR leukemia.
Assay [2] concerns RPMI-8226 leukemia.
Assay [3] has as its system OVCAR-8 ovarian.
Assay [4] deals with OVCAR-5 ovarian.
Assay [5] deals with OVCAR-4 ovarian.
In assay [6] the test system is SK-OV-3 ovarian.
The test system of assay [7] is IGROV1 ovarian.
The subject of assay [8] is OVCAR-3 ovarian.
The test system of assay [9] is HS 578T breast.
Assay [10] has as its system NCI/ADR-RES ovarian.

Regarding `CCOc1ccc(NC(=O)Nc2ccc(OCC)cc2)cc1`, the growth was 99.4% in assay [1]; 109% in [2]; 103% in [3]; 111% in [4]; 112% in assay [5]; 103% in assay [6]. In addition, the growth was 110% in assay [7], 105% in [8], 101% in assay [9] and 106% in assay [10].
As for `COc1ccc(-c2cc(-c3cn(-c4cccc(Cl)c4)nc3-c3ccc(OC)cc3)on2)cc1`, the growth is 68.4% in assay [1]; 88.3% in [2]; 93.7% in assay [3]; 111% in assay [4]; 106% in assay [5]; 98% in assay [6]. Besides, the growth in assay [7] was 97.5%; in [8] it was 103%; in assay [10], 100%.
On to `COc1ccc(/C=C2\c3cc(OC)c(OC)c(OC)c3CC[C@@H]2O)cc1F`, for which the growth is 3.9% (active) in assay [1]; 28.1% in [2]; 25.4% in assay [3]; 76.2% in [4]; 57% in assay [5]; 22.4% in assay [6]. Moreover, the growth is 43% in [7], 4.82% (active) in assay [8] and 8.8% (active) in assay [10].
Consider `CN1c2ccccc2S(=O)(=O)n2c(SCC(=O)Nc3nc4ccc(F)cc4s3)nnc21`, for which the growth was 59.8% in assay [1]; 70.1% in assay [2]; 97.4% in assay [3]; 113% in assay [4]; 112% in [5]; 112% in [6]. Moreover, the growth is -22.6% (active) in assay [7], 124% in [8] and 89.7% in assay [10].
For `CNCCCNc1nc2ccccc2c2c(=O)c3cc(Cl)ccc3sc12`, the growth was -39.9% (active) in assay [1]; -25.3% (active) in assay [2]; 24.5% in [3]; 47.1% in [4]; 63.6% in assay [5]; 84.4% in assay [6]. Moreover, the growth in assay [7] is 33.2%; in assay [8] it was 9.78% (active); in assay [9], 59.9%; in [10], 44.3%.
Take `Cc1ccc(NC(=O)c2cc3ccccc3cc2O)c(C)c1`: the growth in assay [1] was 76.8%; in assay [2] it was 29.4%; in assay [3] it was 109%; in assay [4], 96.9%; in [5] it was 74.4%; in assay [6], 99.4%. Besides, the growth was 80.4% in [7], 66.4% in assay [8], 98.9% in [9] and 82.8% in assay [10].
`COc1ccc(-c2nc3c(c(-c4ccc(Cl)cc4)nn3-c3ccccc3)c(-c3ccccc3)c2C#N)cc1`: the growth in assay [1] was 114%; in [2], 106%; in [3], 100%; in [4], 103%; in [5], 116%; in [6], 122%. The figures for the growth in [7], in assay [8] and in assay [10] were 111%, 111% and 108%, respectively.
As for `CCN(CC)CCOc1ccc(C(=O)/C=C\c2ccc(Cl)cc2Cl)cc1`, the growth in assay [1] is -15.4% (active); in assay [2], -23.9% (active); in [3], 53.3%; in assay [4] it was 68%; in assay [5] it was 52.6%; in assay [6], 43.2%. Besides, the growth is 32.2% in [7], 9.56% (active) in [8], 66.2% in [9] and 49.9% in assay [10].
On to `CC1=C(Cl)C(=O)c2cc(C)ccc2C1=O`, for which the growth in assay [1] is 89.3%; in assay [2], 99.6%; in assay [3], 92.4%; in assay [4], 107%; in assay [5] it was 103%; in [6], 105%. For the same molecule, the figures for the growth in [7], in assay [8] and in assay [10] were 103%, 105% and 105%, respectively.
In the case of `CCOC(=O)C(CCN(C)C)c1ccccc1` (configuration not stated), the growth in assay [1] is 97.8%; in assay [2], 98.2%; in assay [3], 111%; in [4], 88.7%; in assay [5], 100%; in assay [6], 104%. Also, the values for the growth in assay [7], in assay [8] and in assay [10] were 104%, 96.4% and 103%, respectively.
On to `COc1ccc(OC)c(Nc2nnc(-c3cc(OC)c(OC)c(OC)c3)o2)c1`, for which the growth was 89.6% in assay [1]; 95.2% in assay [2]; 104% in assay [3]; 105% in [4]; 99.3% in assay [5]; 104% in [6]. Further, the growth was 98.5% in assay [7], 112% in assay [8], 107% in [9] and 94.4% in assay [10].
For `Cc1c(C(C)(C)O)cn2ncnc(Oc3ccc(NC(=O)Nc4ccc(Cl)c(C(F)(F)F)c4)c(F)c3)c12`, the growth in assay [1] is 8.9% (active); in assay [2], 49.9%; in [3] it was 70.7%; in assay [4] it was 134%; in assay [5] it was 37.5%; in [6], 95.6%. The growth in assay [7] was 57.3%; in [8] it was 47.6%; in assay [9], 80.9%; in assay [10] it was 68%.
Regarding `COc1cc2ncnc(Nc3ccc(F)c(Cl)c3)c2cc1OCC(=O)N1CCOCC1`, the growth is 89.3% in [1]; 91% in [2]; 87.2% in [3]; 74.1% in assay [4]; 82.7% in [5]; 17.4% in assay [6]. In addition, the growth in assay [7] is 45.6%; in [8], 79.7%; in [10], 81.9%.
With `Cc1c2cnccc2c(C)c2c1c1cc(CO)ccc1n2C`, the growth in assay [1] was 8.41% (active); in assay [2], -20.5% (active); in assay [3], -13.8% (active); in assay [4], -27.5% (active); in assay [5] it was -56.2% (active); in assay [6] it was -43.1% (active). The growth in [7] is -36.4% (active); in [8], -33.7% (active); in assay [9], -13.1% (active); in assay [10], -24.6% (active).
`CC(C)n1c2ccc(Br)cc2c2c3c(c4c5ccccc5ccc4c21)C(=O)NC3=O`: the growth in [1] was 61.6%; in [2] it was 91.6%; in assay [3], 100%; in [4], 87.7%; in [5] it was 94.2%; in assay [6], 105%. Also, the growth in assay [7] was 84.8%; in assay [8], 94.2%; in [9], 108%; in assay [10], 93.2%.
Regarding `COC(=O)[C@@]1(C)CC[C@]2(C)CC[C@]3(C)C4=CC=C5C(=CC(=O)C(O)=C5C)[C@]4(C)[C@@H](O)C[C@@]3(C)[C@@H]2C1`, the growth was -6.62% (active) in assay [1]; 3.73% (active) in assay [2]; 4.47% (active) in [3]; 66.7% in assay [4]; 34% in assay [5]; 82.4% in assay [6]. Further, the growth is -46.8% (active) in [7], -16.6% (active) in [8] and 49% in assay [10].
For `CC1(/C=C/c2ccc(-c3ccccc3)cc2)CCn2cnc3ncnc(c32)N1O` (configuration not stated), the growth is 18.3% in [1]; 21.3% in assay [2]; 25.7% in assay [3]; 47.9% in assay [4]; 36.6% in [5]; 19.8% in [6]. Also, the figures for the growth in assay [7], in [8] and in assay [10] were 15.3%, 37.2% and 3.15% (active), respectively.
For `O=c1c2ccccc2n(C[C@H]2CO2)c2ccccc12`, the growth in assay [1] is 8.95% (active); in assay [2], 1.45% (active); in assay [3], 4.1% (active); in assay [4], -12.7% (active); in [5], 7.68% (active); in assay [6] it was -13.5% (active). Moreover, the growth is -52.3% (active) in [7], -19.7% (active) in assay [8], 6.14% (active) in [9] and -14.3% (active) in [10].
With `C=C1SC(=Nc2ccccc2Cl)N(C(=O)c2sc3ccccc3c2Cl)C1(C)C`, the growth in assay [1] was 65.4%; in assay [2], 4.32% (active); in assay [3] it was 61.4%; in assay [4], 92.4%; in [5], 29.8%; in assay [6], 58.6%. Moreover, the growth in [7] is 297%; in assay [8], 39.6%; in [9], 73.5%; in assay [10], 31.7%.
For `Cc1nc([P+](c2ccccc2)(c2ccccc2)c2ccccc2)c(N2CCCCC2)o1`, the growth is 20.3% in assay [1]; -13.5% (active) in assay [2]; 20.3% in [3]; 54.1% in assay [4]; 19.8% in assay [5]; 20.6% in assay [6]. Besides, the growth in assay [7] is 32.8%; in [8], 19.5%; in assay [10] it was 107%.
For the molecule `COC(=O)c1c2c(c(C)[n+]([O-])c1C)C(=O)C(NCc1ccccc1)=CC2=O`, the growth in assay [1] is 61.4%; in assay [2], 37.3%; in assay [3], 5.27% (active); in assay [4], 39.5%; in [5], -78.7% (active); in assay [6], 88.8%. The growth in [7] was 8.63% (active); in assay [8] it was 0.759% (active); in assay [9], 68.8%; in assay [10], 2.6% (active).
As to `O=C(/C=C/c1ccco1)Nc1ncc(Cc2cc(Cl)ccc2Cl)s1`, the growth is 12.1% in [1]; 23% in assay [2]; 14.1% in assay [3]; 34% in assay [4]; 56.8% in assay [5]; 31.9% in assay [6]. In addition, the growth in assay [7] was 21.3%; in assay [8] it was -44% (active); in [9] it was 8.67% (active); in assay [10], -0.63% (active).
On to `C=CCn1cc(-c2nc3ccccc3s2)c2cc(-c3ccc4c5c(cccc35)C(=O)N(CCO)C4=O)ccc21`, for which the growth was 104% in assay [1]; 99.3% in assay [2]; 91.2% in assay [3]; 92.9% in [4]; 99.6% in assay [5]; 107% in assay [6]. The growth in [7] is 77.7%; in assay [8], 105%; in assay [9], 104%; in [10] it was 98.3%.
As for `[N-]=[N+]=NCC1OC(n2cnc3c(NC(=O)Nc4ccccc4)ncnc32)C2OC(=O)CC12` (configuration not stated), the growth was 90.1% in [1]; 98.4% in assay [2]; 103% in [3]; 95.7% in assay [4]; 106% in [5]; 106% in assay [6]. The figures for the growth in assay [7], in [8] and in assay [10] were 91.3%, 95.1% and 102%, respectively.
On to `O=C(Nc1cccnc1Nc1ccccc1)c1cn(Cc2cccc(Oc3ccccc3)c2)nn1`, for which the growth was 26.6% in assay [1]; 57.2% in [2]; 71.4% in assay [3]; 103% in assay [4]; 86.9% in assay [5]; 77.1% in assay [6]. Besides, the results for the growth in assay [7], in assay [8] and in assay [10] were 78.1%, 52.6% and 33.8%, respectively.
As to `c1csc(-c2cn3nc(-c4c[nH]c5ccccc45)sc3n2)c1`, the growth in assay [1] is 14.5%; in assay [2], 17.1%; in assay [3], 29.2%; in assay [4], 37.1%; in assay [5] it was 45%; in assay [6], 26.4%. For the same molecule, the growth was 30.6% in assay [7], -7.97% (active) in assay [8], 29.1% in assay [9] and 12% in assay [10].
For `CC/C(=C(\c1ccc(Cl)cc1)c1ccc(OCCN2CCCCC2)cc1)c1ccc(O)cc1`, the growth is -11.2% (active) in [1]; 1.63% (active) in assay [2]; 62.6% in [3]; 70.4% in [4]; 36.7% in [5]; 68.1% in assay [6]. The growth in [7] is 66.8%; in assay [8], 40.4%; in assay [10], 53.3%.
